Assay [1] concerns the target Glutathione peroxidase 1 (Homo sapiens) (UniProt P07203). The assay is described as follows: Primary qHTS Assay for Inhibitors of Recombinant Selenoprotein Glutathione Peroxidase 1 (GPX1) (AID 1845191). Also: nearly all actives have a fitted effect of over 65% in size. As to activity, negative = inhibition: % is scaled to controls: 0 for no effect and ±100 for the full control effect. The method, boiled down: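 Recombinant GPX1 (10 nM final) was preincubated with compound for 30 min at room temperature, then reacted with 1 mM GSH, 0.5 mM CHP, 0.5 mM NADPH and 100 nM glutathione reductase; NADPH fluorescence (340/450 nm) was read at 0 and 15 min.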

Assay [2] deals with Phospholipid hydroperoxide glutathione peroxidase GPX4 (Homo sapiens) (UniProt P36969). Nature of the assay: Primary qHTS Assay for Inhibitors of Recombinant Selenoprotein Glutathione Peroxidase 4 (GPX4) (AID 1845192). Also: nearly all actives have a fitted effect of over 65% in size. As to activity change, negative = inhibition: series mostly up to about 50 µM; % is scaled to controls: 0 for no effect and ±100 for the full control effect. The method, boiled down:
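GR-coupled readout: 100 nM GR, 1 mM GSH, 0.5 mM NADPH; NADPH fluorescence (ex 340/em 450 nm) read at t=0 and after 15 min RT. GPX4 200 nM, preincubated 30 min with compound; substrate 0.5 mM CHP.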

The target in assay [3] is Luciferin 4-monooxygenase (Photinus pyralis) (UniProt P08659). Nature of the assay: Primary firefly luciferase (FLuc) qHTS assay for identification of artifact compounds. (AID 1845220). Also: nearly all actives have a fitted effect of over 60% in size.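 As to activity change, negative = inhibition: series mostly up to about 54 µM; plate controls were DMSO vehicle for no effect and no enzyme for full effect.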 The procedure, abridged:
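In this counter-screen for luciferase artifacts, test compounds met substrate (10 uM each luciferin and ATP) before 10 nM enzyme started the reaction. Light output was measured 5 min later.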

Assay [4] can be described thus: Primary fluorescence-based thiol-reactive (MSTI) qHTS assay for identification of artifact compounds. (AID 1845221). Also: nearly all actives have a fitted effect of over 65% in size. Also: potency is read from the fitted curve at half-maximal effect.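 As to activity change, negative = thiol reactive: series mostly up to about 54 µM; thiol-reactive compounds lower the probe fluorescence signal.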 The procedure, abridged: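 A multi-concentration qHTS design tested compounds against 4 uM MSTI, pH 7.4 phosphate-buffered saline. Plates were protected from light for 1 h at room temperature before imaging fluorescence.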
The test system of assay [5] is Nanoluciferase (engineered Oplophorus gracilirostris luciferase). Nature of the assay: Primary Nanoluciferase (NLuc) qHTS assay for identification of artifact compounds. (AID 1845222).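 Also: NLuc secreted into diluted conditioned medium of S16 cells; series mostly up to about 54 µM; 0% = DMSO and -100% = no enzyme.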 The procedure, abridged:
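Using secreted nanoluciferase in S16 culture medium (0.22 um filtered, 1:55 dilution), compounds were preincubated 15 min at RT. Signal was generated with Nano-Glo reagent (1:100) over 5 min.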

A short description of assay [6]: Primary redox qHTS assay for identification of artifact compounds. (AID 1845223).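 Also: 0% = DMSO and 100% = reference compound.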 The method, boiled down: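 Amplex Red (25 uM) and HRP (250 mU/mL) in HBSS, with compounds for 15 min, then 250 uM DTT for 30 min, room temperature, dark. Fluorescence 525/598 nm read; normalized to DMSO and 10 uM DA3003; Hill fit.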

Unmarked numbers belong to inactive results. Results filed as inconclusive are left out. Calls of active or inactive are those of the source. Calls follow the shape of the dose curve; as a rule, active = well fitted curve in the direction sought with a large enough effect; inconclusive = small, poorly fitted or top-dose-only effect, or another doubt; inactive = no such curve, though single readings can be large; an effect the other way counts as inactive or inconclusive.

This is an account of results in PubChem BioAssay (NCATS).

Sequence of Phospholipid hydroperoxide glutathione peroxidase GPX4 (Homo sapiens) (P36969 whole entry, looked up): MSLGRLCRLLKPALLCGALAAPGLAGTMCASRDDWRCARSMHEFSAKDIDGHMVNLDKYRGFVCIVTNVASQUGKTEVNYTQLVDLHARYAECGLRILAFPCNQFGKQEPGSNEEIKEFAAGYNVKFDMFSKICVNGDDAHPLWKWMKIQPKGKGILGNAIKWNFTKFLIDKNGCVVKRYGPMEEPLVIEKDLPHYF
Sequence of Glutathione peroxidase 1 (Homo sapiens) (P07203 whole entry, looked up): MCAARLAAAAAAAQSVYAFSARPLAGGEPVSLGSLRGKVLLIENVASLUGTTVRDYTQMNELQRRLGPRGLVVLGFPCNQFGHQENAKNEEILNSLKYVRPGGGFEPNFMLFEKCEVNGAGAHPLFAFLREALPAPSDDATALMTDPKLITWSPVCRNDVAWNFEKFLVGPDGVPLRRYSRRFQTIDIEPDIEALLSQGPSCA

In the case of `C=C1C[C@H](O)[C@@H](O)[C@@]2(C)C1[C@@H](O)[C@H]1OC(=O)C3[C@@H](C)[C@@H](O)[C@H](O)C2[C@]31C` (stereo partly specified), the Potency entry in assay [1], in assay [2], in assay [3], in assay [4], in assay [5] and in assay [6] was “inactive” in each case.

Consider `COC(=O)C1=CO[C@@H](O[C@@H]2O[C@H](CO)[C@@H](O)[C@H](O)[C@H]2O)[C@@H]2C(CO)=CC[C@H]12`, for which the Potency entry in assay [1], in assay [2], in assay [3], in assay [4], in assay [5] and in assay [6] was “inactive” throughout.

For `CC(=O)N[C@H](Cc1c[nH]c2ccccc12)C(=O)OCc1cc(C(F)(F)F)cc(C(F)(F)F)c1`, the Potency entry in assay [1], in assay [2], in assay [3], in assay [4], in assay [5] and in assay [6] was “inactive” each time.

Turning to `Fc1cccc(CN(C2=NCCN2)c2c(Cl)cccc2Cl)c1`, the Potency result in assay [1], in assay [2], in assay [3], in assay [4], in assay [5] and in assay [6] was “inactive” in each case.

For `CC(=O)OC1(C)CC(O)C2(O)C=COC(OC3OC(CO)C(O)C(O)C3O)C12` (stereo unspecified), the Potency entry in assay [1], in assay [2], in assay [3], in assay [4], in assay [5] and in assay [6] was “inactive” in each case.

`COc1cc2c(cc1O)CC(O)(CO)C(CO)C2c1ccc(OC2OC(CO)C(O)C(O)C2O)c(OC)c1` (stereo unspecified): the Potency entry in assay [1], in assay [2], in assay [3], in assay [5] and in assay [6] was “inactive” throughout. Besides, the Potency in assay [4] was 10.3 µM (active).

On to `C=C1C2CCC3C(CCC4[C@@]3(C)CCC[C@@]4(C)C(=O)O)(C2)[C@@H]1OC(=O)/C(C)=C\C` (stereo partly specified), for which the Potency result in assay [1], in assay [2], in assay [3], in assay [4], in assay [5] and in assay [6] was “inactive” in each case.

As for `O=C(O)CCc1cccc(O)c1O[C@@H]1O[C@H](CO)[C@@H](O)[C@H](O)[C@H]1O`, the Potency entry in assay [1], in assay [2], in assay [3], in assay [5] and in assay [6] was “inactive” throughout. Moreover, the Potency in assay [4] is 14.7 µM (active).

As to `CC[C@H](C)[C@H](NC(=O)[C@H](Cc1ccc(O)cc1)NC(=O)[C@@H](N)C(C)C)C(=O)N[C@@H](Cc1cnc[nH]1)C(=O)N1CCC[C@H]1C(=O)N[C@@H](Cc1ccccc1)C(=O)O`, the outcome in assay [1] is “inactive [at 4.49 µM]”; in assay [3] it was “inactive [at 6.45 µM]”. In addition, the activity change, negative = inhibition in assay [2] was 4.63% [at 4.52 µM]. Moreover, in assay [4], the activity change, negative = thiol reactive is 19.3% [at 6.41 µM]. Moreover, the activity, negative = inhibition in assay [5] is 2.76% [at 6.45 µM]. Also, the redox activity (% of DA3003) in assay [6] was -2.99% [at 6.41 µM].

On to `Cc1ncc([N+](=O)[O-])n1C[C@H](O)CN1CCOCC1`, for which the Potency entry in assay [1], in assay [2], in assay [3], in assay [4], in assay [5] and in assay [6] was “inactive” each time.

`CCOc1nc2c(N)ncnc2n1CC`: the Potency entry in assay [1], in assay [2], in assay [3], in assay [4], in assay [5] and in assay [6] was “inactive” in each case.

Regarding `CC(=O)O[C@@]1(C)[C@@H]2CC(=C(C)C)C(=O)C[C@@]2(C)CC[C@H]1OC(=O)C1(C)OC1C` (stereo partly specified), the Potency entry in assay [1], in assay [2], in assay [3], in assay [4], in assay [5] and in assay [6] was “inactive” each time.

`CC(=O)OC1CC2(C)C(CCC(C)C23Cc2c(O)cc4c(c2O3)CNC4=O)C(C)(C)C1O` (stereo unspecified): the Potency result in assay [1], in assay [2], in assay [3], in assay [4], in assay [5] and in assay [6] was “inactive” in each case.

As to `CC(=O)O[C@@H]1C(=O)C(C)=C(CCC(C)CC(=O)O)[C@@]2(C)CCCC(C)(C)C12` (stereo partly specified), the Potency result in assay [1], in assay [2], in assay [3], in assay [4], in assay [5] and in assay [6] was “inactive” each time.

Regarding `CC(=O)NCC1CN(c2ccc(-c3ccc(CNCc4cn[nH]n4)cc3)c(F)c2)C(=O)O1` (stereo unspecified), the Potency result in assay [1], in assay [2], in assay [3], in assay [4], in assay [5] and in assay [6] was “inactive” each time.

On to `Cc1ccccc1-n1nc(-c2c(-c3ccc(F)cc3)nn3c2NC[C@@H](CO)C3)ccc1=O`, for which the Potency entry in assay [1], in assay [2], in assay [3], in assay [4], in assay [5] and in assay [6] was “inactive” each time.

Regarding `C[C@@H](CC[C@@H]1[C@@]2(C)CCCC(C)(C)C2CC[C@@]1(C)O)CC(=O)O` (stereo partly specified), the Potency result in assay [1], in assay [2], in assay [3], in assay [4], in assay [5] and in assay [6] was “inactive” in each case.

Consider `C[C@]12CC/C(=N\OCC(=O)O)C=C1CC[C@@H]1[C@@H]2[C@@H](O)C[C@@]2(C)[C@H]1CC[C@]2(O)C(=O)CO`, for which the Potency result in assay [1], in assay [2], in assay [3], in assay [4], in assay [5] and in assay [6] was “inactive” each time.

For `CC(=O)N[C@H]1[C@H](O[C@H]2CC[C@]3(C)C4CC=C5[C@@H]6CC(C)(C)CC[C@]6(C(=O)O)[C@H](O)C[C@@]5(C)[C@]4(C)CC[C@H]3C2(C)C)O[C@H](CO)[C@@H](O)[C@@H]1O` (stereo partly specified), the Potency entry in assay [1], in assay [2], in assay [3], in assay [4], in assay [5] and in assay [6] was “inactive” each time.

Regarding `CCC(C)(C)C1CCc2c(sc(NC(=O)c3ccc(Br)cc3)c2C#N)C1` (stereo unspecified), the Potency entry in assay [1], in assay [2], in assay [3], in assay [4], in assay [5] and in assay [6] was “inactive” each time.

Take `COC(=O)/C=C/c1ccc(O[C@@H]2O[C@H](CO)[C@@H](O)[C@H](O)[C@H]2O)cc1`: the Potency result in assay [1], in assay [2], in assay [3], in assay [4], in assay [5] and in assay [6] was “inactive” throughout.
